17 molecules from PubChem BioAssay (EPA / NIEHS) can be followed below.

Assay [1] can be described thus: ATG_CRE_CIS: Attagene CIS-FACTORIAL HepG2 Assay for human cAMP Responsive Element (CRE) binding protein 3 (AID 2282926). Particulars: HepG2 CRE cis-reporter, Attagene multiplexed mRNA; actives raise or lower the signal. In short, it runs like this: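 Cells carrying cis-regulated reporter constructs respond through their own endogenous factors. After 24 h treatment, RNA is reverse-transcribed, amplified, labelled and sized by capillary electrophoresis; up- and down-regulation are both scored against vehicle.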

Assay [2] addresses CCAAT/enhancer-binding protein beta (Homo sapiens) (UniProt P17676). Put plainly: ATG_C_EBP_CIS: Attagene CIS-FACTORIAL HepG2 Assay for human CCAAT/Enhancer Binding Protein (C/EBP) beta (AID 2282927). Particulars: HepG2 Attagene cis-factorial transcription factor reporter; actives raise or lower the signal. Put shortly:
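HepG2, transient MRTU transfection, 24 h treatment. RT-PCR plus CE fluorescence; DMSO negative control, bidirectional fit.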

Assay [3] in a line: ATG_CMV_CIS: Attagene CIS-FACTORIAL HepG2 Assay for human CMV (Internal Marker) (AID 2282928).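 Also: endpoint acts as a background internal control marker rather than a target.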 Particulars: HepG2 CMV promoter reporter, transcription factor profiling; actives raise or lower the signal. Put shortly:
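Fluorescence intensity of RT-PCR-derived reporter fragments, resolved by capillary electrophoresis, gives the signal. HepG2 liver cells bearing transfected cis-element reporters were treated 24 h; activity in either direction was fit relative to DMSO-treated controls.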

The nature of assay [4]: ATG_DR4_LXR_CIS: Attagene CIS-FACTORIAL HepG2 Assay for human Liver X Receptor (LXR), DR4 submotif (AID 2282929). The following applies: HepG2 Attagene DR4 cis-reporter, mRNA transcription; actives raise or lower the signal. Put shortly:
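Readout: reporter transcript fluorescence after RT-PCR and capillary electrophoresis, fitted bidirectionally against DMSO controls. Human HepG2 liver cells carried transiently transfected multiplexed reporter constructs; endogenous transcription factor activity measured 24 h post-dosing.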

The target in assay [5] is Aryl hydrocarbon receptor (Homo sapiens) (UniProt P35869). Put plainly: ATG_Ahr_CIS: Attagene CIS-FACTORIAL HepG2 Assay for human Aryl Hydrocarbon Receptor (Ahr) (AID 2282930). Particulars: HepG2 AhR cis-factorial reporter transcription; actives raise or lower the signal. In short, it runs like this:
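Endogenous factor activity is tracked through cis-promoter reporter units transfected into HepG2 cells. Transcript levels at 24 h are read by fluorescent RT-PCR and capillary electrophoresis, with activity in either direction scored relative to DMSO.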

Assay [6] can be described thus: ATG_AP_1_CIS: Attagene CIS-FACTORIAL HepG2 Assay for human Activator Protein 1 (AP-1) (AID 2282931). Particulars: HepG2 Attagene cis-factorial AP-1 reporter mRNA; actives raise or lower the signal. In short, it runs like this:
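Reporter transcripts were measured 24 h after dosing by RT-PCR and capillary electrophoresis of fluorescent fragments. Cells: HepG2 carrying transfected cis-regulated reporter constructs reading endogenous factor activity. Gain or loss fitted against DMSO.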

The nature of assay [7]: ATG_AP_2_CIS: Attagene CIS-FACTORIAL HepG2 Assay for human Activator Protein 2 (AP-2) (AID 2282932). Particulars: HepG2 AP-2 cis-reporter, Attagene transcription factor profiling; actives raise or lower the signal. Put shortly: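 Liver-derived HepG2 line, cis-reporter system measuring endogenous factors; 24 h dosing; reporter mRNA detected by fluorescent RT-PCR and capillary electrophoresis.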

Assay [8] in a line: ATG_BRE_CIS: Attagene CIS-FACTORIAL HepG2 Assay for human Bone Morphogenetic Protein (BMP) Response Element (BRE) (AID 2282933). The following applies: HepG2 BMP response element reporter, Attagene transcription factor profiling; actives raise or lower the signal. Put shortly: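 After a 24 h chemical treatment, transiently transfected HepG2 cells were lysed for RNA; reporter transcripts were quantified by fluorescent RT-PCR and capillary electrophoresis, normalised to DMSO.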

Assay [9] has as its target Retinoic acid receptor alpha (Homo sapiens) (UniProt P10276). Briefly: ATG_DR5_RAR_CIS: Attagene CIS-FACTORIAL HepG2 Assay for human Retinoic Acid Receptor Alpha (RARE), DR5 submotif (AID 2282934).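 As to AC50: reporter responds to endogenous RAR alpha beta and gamma in HepG2 not RARA alone.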 The following applies: HepG2 Attagene cis-factorial RARE DR5 reporter, mRNA; actives raise or lower the signal. Put shortly:
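After 24 h of chemical exposure, transiently transfected HepG2 cells were lysed for total RNA; the DR5-regulated reporter transcript was quantified via RT-PCR and capillary electrophoresis, with activity fitted bidirectionally against DMSO.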

Assay [10] deals with Transcription factor E2F1 (Homo sapiens) (UniProt Q01094). Briefly: ATG_E2F_CIS: Attagene CIS-FACTORIAL HepG2 Assay for human E2F Transcription Factor 1 (AID 2282935). The following applies: HepG2 Attagene cis-reporter, E2F reporter RNA transcripts; actives raise or lower the signal. Put shortly:
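Liver-derived HepG2 cells expressing transfected promoter-driven reporter units received test chemical for 24 hours. Signal gains or losses were fitted bidirectionally against DMSO.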

Active and inactive are the calls of the source. The calls were made as follows: active = hit-call score of the fitted dose curve at least 0.9, where 1 is the maximum; inactive = score below 0.9.

Sequence of Aryl hydrocarbon receptor (Homo sapiens) (P35869 whole entry, looked up): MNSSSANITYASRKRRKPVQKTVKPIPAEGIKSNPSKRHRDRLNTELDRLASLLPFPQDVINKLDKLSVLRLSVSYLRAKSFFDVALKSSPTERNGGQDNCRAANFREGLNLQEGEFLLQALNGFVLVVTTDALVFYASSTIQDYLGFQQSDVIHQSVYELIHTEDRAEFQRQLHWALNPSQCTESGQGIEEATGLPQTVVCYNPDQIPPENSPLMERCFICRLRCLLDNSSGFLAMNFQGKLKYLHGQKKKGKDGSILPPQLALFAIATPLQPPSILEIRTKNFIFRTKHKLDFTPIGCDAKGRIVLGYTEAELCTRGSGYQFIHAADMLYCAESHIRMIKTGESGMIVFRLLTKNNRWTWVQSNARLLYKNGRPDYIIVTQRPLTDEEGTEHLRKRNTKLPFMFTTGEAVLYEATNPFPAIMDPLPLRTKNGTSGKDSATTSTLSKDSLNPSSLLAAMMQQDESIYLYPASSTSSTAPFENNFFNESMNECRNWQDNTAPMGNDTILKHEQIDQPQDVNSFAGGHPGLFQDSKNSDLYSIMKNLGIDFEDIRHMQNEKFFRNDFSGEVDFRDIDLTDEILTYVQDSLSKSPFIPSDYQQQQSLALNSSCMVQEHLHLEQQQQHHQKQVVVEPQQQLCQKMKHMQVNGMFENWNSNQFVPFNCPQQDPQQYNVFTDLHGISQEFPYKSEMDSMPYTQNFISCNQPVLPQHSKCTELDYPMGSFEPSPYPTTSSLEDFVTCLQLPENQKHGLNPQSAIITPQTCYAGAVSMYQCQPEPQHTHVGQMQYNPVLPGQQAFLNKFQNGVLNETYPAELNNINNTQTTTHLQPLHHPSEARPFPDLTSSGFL
Sequence of Transcription factor E2F1 (Homo sapiens) (Q01094 whole entry, looked up): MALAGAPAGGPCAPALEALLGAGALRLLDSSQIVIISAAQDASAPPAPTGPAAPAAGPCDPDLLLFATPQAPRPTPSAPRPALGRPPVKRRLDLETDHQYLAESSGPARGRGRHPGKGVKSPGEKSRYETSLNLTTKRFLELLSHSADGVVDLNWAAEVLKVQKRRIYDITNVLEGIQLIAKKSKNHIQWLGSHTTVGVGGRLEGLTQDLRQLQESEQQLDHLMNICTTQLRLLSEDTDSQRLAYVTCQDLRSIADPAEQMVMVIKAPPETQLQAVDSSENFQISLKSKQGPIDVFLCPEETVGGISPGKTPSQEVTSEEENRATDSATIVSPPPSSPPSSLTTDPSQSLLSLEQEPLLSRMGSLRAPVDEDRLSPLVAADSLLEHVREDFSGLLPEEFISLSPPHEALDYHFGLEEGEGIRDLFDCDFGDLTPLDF
Sequence of CCAAT/enhancer-binding protein beta (Homo sapiens) (P17676 whole entry, looked up): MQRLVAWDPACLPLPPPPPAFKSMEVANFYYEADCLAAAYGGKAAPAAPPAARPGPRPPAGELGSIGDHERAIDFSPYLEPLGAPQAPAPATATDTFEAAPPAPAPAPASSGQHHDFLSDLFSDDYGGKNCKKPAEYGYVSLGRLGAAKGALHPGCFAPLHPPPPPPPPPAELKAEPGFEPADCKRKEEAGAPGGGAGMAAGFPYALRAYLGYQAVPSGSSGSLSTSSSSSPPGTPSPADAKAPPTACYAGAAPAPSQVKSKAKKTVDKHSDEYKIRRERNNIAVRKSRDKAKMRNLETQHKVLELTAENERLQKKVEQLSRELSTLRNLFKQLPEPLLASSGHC
Sequence of Retinoic acid receptor alpha (Homo sapiens) (P10276 whole entry, looked up): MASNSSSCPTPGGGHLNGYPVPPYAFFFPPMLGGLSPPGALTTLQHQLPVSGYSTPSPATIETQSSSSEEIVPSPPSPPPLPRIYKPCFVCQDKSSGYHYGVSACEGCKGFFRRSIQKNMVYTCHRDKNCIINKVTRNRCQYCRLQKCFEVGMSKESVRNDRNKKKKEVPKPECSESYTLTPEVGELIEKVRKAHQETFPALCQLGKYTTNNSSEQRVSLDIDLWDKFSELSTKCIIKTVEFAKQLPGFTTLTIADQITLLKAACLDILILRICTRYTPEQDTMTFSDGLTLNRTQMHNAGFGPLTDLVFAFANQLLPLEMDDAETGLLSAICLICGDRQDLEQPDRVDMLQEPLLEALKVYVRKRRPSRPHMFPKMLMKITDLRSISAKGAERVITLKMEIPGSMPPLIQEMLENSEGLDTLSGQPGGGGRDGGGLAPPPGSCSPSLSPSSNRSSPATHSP

Consider `CN(C)C(=O)Nc1cccc(C(F)(F)F)c1`, for which the molecule was classed as inactive in assay [1], in assay [2], in [3], in [4], in [5] and in assay [6]. The molecule was classed as inactive in [7], in assay [8], in [9] and in assay [10].
As for `CCCSP(=O)(OCC)SCCC`, the call in assay [1], in [2], in assay [3], in assay [4], in assay [5] and in [6] was inactive. Moreover, the result in assay [7], in [8], in assay [9] and in assay [10] was inactive.
Consider `CCOP(=S)(Oc1cnc(C(C)(C)C)nc1)OC(C)C` (stereo not given), for which the result in assay [1], in assay [5], in assay [7] and in assay [10] was inactive. Besides, the AC50 in assay [2] was 2.22 µM (active); in assay [3] it was 50 µM (active); in assay [4], 12.9 µM (active); in assay [6], 62.2 µM (active); in assay [8], 50 µM (active); in [9], 12 µM (active).
Consider `CCOP(=O)(SC(C)CC)N1CCSC1=O` (stereo not given), for which the outcome in assay [1], in [2], in assay [3], in assay [4], in [5] and in assay [6] was inactive. For the same molecule, the molecule was called inactive in assay [7], in assay [8], in assay [9] and in assay [10].
Regarding `CCCOCC(=Nc1ccc(Cl)cc1C(F)(F)F)n1ccnc1`, the molecule was classed as inactive in [1], in assay [2], in assay [5], in assay [6], in assay [7] and in assay [8]. The molecule was called inactive in [10]. Also, the concentration at half-maximal activity (AC50) in assay [3] is 7 µM (active); in assay [4], 1.39 µM (active); in [9] it was 0.295 µM (active).
Regarding `CCC(=O)Nc1ccc(Cl)c(Cl)c1`, the molecule was classed as inactive in assay [1], in [2], in assay [4], in assay [5], in assay [6] and in assay [7]. Besides, the call in assay [8], in assay [9] and in assay [10] was inactive. Besides, the AC50 in assay [3] was 22.9 µM (active).
Consider `CN(C)NC(=O)CCC(=O)O`, for which the outcome in assay [1], in assay [2], in [3], in [4], in assay [5] and in assay [6] was inactive. Besides, the result in assay [7], in assay [8], in assay [9] and in [10] was inactive.
As for `S=C1NCCN1`, the molecule was called inactive in assay [1], in [2], in [3], in assay [4], in assay [5] and in assay [6]. In addition, the molecule was called inactive in assay [7], in assay [8], in assay [9] and in assay [10].
`FC(F)C(F)(F)OCC(Cn1cncn1)c1ccc(Cl)cc1Cl` (stereo not given): the AC50 was 23.2 µM (active) in assay [1]; 16.2 µM (active) in assay [3]; 50 µM (active) in [4]; 33.3 µM (active) in assay [5]; 58.4 µM (active) in assay [8]; 13 µM (active) in assay [9]. Also, the outcome in assay [2], in assay [6], in assay [7] and in assay [10] was inactive.
Turning to `CCOP(=S)(OCC)OC(Cl)C(Cl)(Cl)Cl` (stereo not given), the results for the AC50 in assay [1], in [2] and in assay [3] were 25.3 µM (active), 30.3 µM (active) and 71.1 µM (active), respectively. In addition, the call in assay [4], in [5], in assay [6], in assay [7], in assay [8] and in assay [9] was inactive. In [10], the result was inactive.
Consider `COc1cccc(C(=O)NN(C(=O)c2cc(C)cc(C)c2)C(C)(C)C)c1C`, for which the molecule was called inactive in [1], in [2], in [3], in [5], in assay [6] and in [8]. Further, the call in assay [9] and in [10] was inactive. Further, the AC50 was 50 µM (active) in assay [4] and 13.1 µM (active) in assay [7].
On to `CC(=NC#N)N(C)Cc1ccc(Cl)nc1`, for which the call in assay [1], in assay [2], in assay [3], in [4], in assay [5] and in [6] was inactive. In addition, the call in [7], in assay [8], in assay [9] and in assay [10] was inactive.
`CC(Oc1cccc(Cl)c1)C(=O)O` (stereo not given): the outcome in [1], in assay [2], in [3], in assay [4], in assay [5] and in [6] was inactive. The call in assay [7], in assay [8], in [9] and in assay [10] was inactive.
`CSc1nc(NC(C)C)nc(NC(C)C)n1`: the molecule was classed as inactive in assay [1], in assay [2], in assay [3], in assay [4], in [5] and in [6]. Also, the molecule was called inactive in [7], in [8] and in [10]. The AC50 in assay [9] is 21.9 µM (active).
In the case of `CCc1cnc(C2=NC(C)(C(C)C)C(=O)N2)c(C(=O)O)c1` (stereo not given), the molecule was called inactive in assay [1], in [2], in assay [3], in assay [4], in assay [5] and in assay [6]. Further, the molecule was classed as inactive in [7], in assay [8], in [9] and in assay [10].
As for `C#CCC1=C(C)C(OC(=O)C2C(C=C(C)C)C2(C)C)CC1=O` (stereo not given), the AC50 in assay [1] is 27.1 µM (active); in [2], 21.7 µM (active); in assay [4] it was 50 µM (active); in [5] it was 78.6 µM (active); in assay [6], 37.1 µM (active); in assay [7] it was 74.9 µM (active). The values for the half-maximal activity concentration (AC50) in assay [8] and in assay [9] were 9.01 µM (active) and 9.92 µM (active), respectively. In addition, the outcome in assay [3] and in [10] was inactive.
`Cc1ccn2nc(S(=O)(=O)Nc3c(F)cccc3F)nc2n1`: the outcome in [1], in assay [2], in [3], in [4], in assay [5] and in [6] was inactive. Moreover, the outcome in [7], in assay [8], in [9] and in assay [10] was inactive.

A word on the AC50: it is the concentration at which the activity in the assay is half-maximal.
